Records with an inconclusive call do not appear. Activity calls are given as the source filed them. Calls follow the shape of the dose curve; as a rule, active = well fitted cell-killing curve with a large enough effect in the repeat runs; inconclusive = weak or mixed curves; inactive = flat fitted curve, though single readings scatter.
experiment: qHTS assay to identify small molecule antagonists of the TGF-beta/Smad signaling pathway - cell viability counter screen (AID 1346824); details: SBE-bla HEK293T viability, CellTiter-Glo luminescence; series mostly up to 76.8 µM; also: nearly all actives have a fitted effect of over 50% in size
Excerpt: U.S. Tox21 Program National Center for Advancing Translational Sciences [NCATS] NIH Chemical Genomics Center [NCGC] U.S. Environmental Protection Agency [EPA] National Institutes of Environmental Health Sciences [NIEHS] National Toxicology Program [NTP] U.S. Food and Drug Administration [FDA] Tox21 Assay Overview: Transforming growth factor beta (TGF-beta) superfamily consists of a large number of structurally related dimeric proteins that act as hormones or local mediators in regulating a wide range of biological functions. This superfamily includes TGF-betas themselves, the bone morphogenetic proteins (BMPs) and the activins. These ligands induce oligomerization of serine/threonine receptor kinases and phosphorylate the cytoplasmic signaling molecules of Smad protein family. CellSensor SBE-bla HEK 293T cell line (Life Technologies, Carlsbad, CA), responsive to TGF-beta was used to screen Tox21 10K compound library for identification of agonists/antagonists of the Smad signaling pathway. This cell line contains a beta-lactamase reporter gene under control of the Smad binding element (SBE) stably integrated into HEK 293T cells. Also cytotoxicity of the compounds was tested in parallel by measuring the cell viability using CellTiter-Glo assay system in the same wells.
Tox21 Assay Protocol Summary: SBE-bla HEK 293T cells were dispensed at 4,000/well in 5 uL of assay medium into black wall/clear-bottom 1536-well plates using a Multidrop Combi (ThermoFisher Scientific, Waltham, MA) dispenser. After the assay plates were incubated at 37 C and 5% CO2 for an overnight, 23 nL of compounds dissolved in DMSO, positive controls or DMSO only was transferred to the assay plate by a Pintool station (Kalypsys, San Diego, CA). Compound transfer was followed by the addition of 1 uL of 0.25 ng/mL TGF-beta1 or assay buffer using two separate tips of Flying Reagent Dispenser (FRD, Aurora Discovery, San Diego, CA). The assay plates were incubated at 37 C and 5% CO2 for 5 hr. One uL of LiveBLAzer B/G FRET substrate (Life Technologies) was added using a Flying Reagent Dispenser (FRD, Aurora Discovery, San Diego, CA) and the plates were incubated at room temperature for 2 hr. Fluorescence intensity (405 nm excitation, 460 nm and 530 nm emissions) was measured using an Envision plate reader (PerkinElmer, Shelton, CT). For cytotoxicity read, 4 uL of CellTiter-Glo reagent (Promega Corporation, Madison, WI) was added to each well of the assay plates using FRD. After 30 min incubation at room temperature, the luminescence intensity was measured using ViewLux plate reader (PerkinElmer).
% is scaled to controls: 0 for no effect and ±100 for the full control effect.

| Structure (SMILES) | outcome | viability change, negative = cytotoxic |
| --- | --- | --- |
| CCC(C=O)CC | inactive |  |
| CC(C)c1ccc2cc(C(C)C)ccc2c1 | inactive |  |
| O=C(O)Cc1ccc(Cl)cc1Cl | inactive |  |
| C=CCCCCCCCCCCCC | inactive |  |
| C=C(C)C(=O)OCCOP(=O)(O)OCCOC(=O)C(=C)C | inactive |  |
| Cc1cccc(C)c1NC(=O)c1ccccc1C(=O)O | inactive |  |
| CCOC(=O)/C=C/c1ccccc1 | inactive |  |
| Cc1ccc(S(=O)(=O)O)c(C)c1 | inactive |  |
| COCCOC(=O)C1=C(C)NC(C)=C(C(=O)OC(C)C)C1c1cccc([N+](=O)[O-])c1 (stereo not given) | inactive |  |
| CN(C)c1ccc(C=O)cc1 | inactive |  |
| CN=C(NC#N)Nc1ccc(C2=NNC(=O)CC2C)cc1 (stereo not given) | inactive |  |
| CN1CCN(CC(=O)N2c3ccccc3C(=O)Nc3cccnc32)CC1 |  | -11.9% [at 6.97 µM] (inactive) |
| Cc1c(I)c(=O)n(-c2ccccc2)n1C | inactive |  |
| CC(C)C(=O)OCCc1ccccc1 | inactive |  |
| CCC(C)NC(N)=O (stereo not given) | inactive |  |
| CC(C)C(=O)OCc1cccc(OC(=O)[C@@H]2N3C(=O)[C@@H](NC(=O)Cc4ccccc4)[C@H]3SC2(C)C)c1 | inactive |  |
| CC1=CCC(C(C)C)=CC1 | inactive |  |
| Cc1cc2cc3c(C)cc(=O)oc3c(C)c2o1 | inactive |  |
| COC(=O)c1ccccc1C(=O)c1ccc(OCCN2CCCCC2)cc1 | inactive |  |
| CC(=O)c1ccc2c(c1)Cc1ccccc1-2 | inactive |  |

| Structure (SMILES) | outcome | viability change, negative = cytotoxic |
| --- | --- | --- |
| CO[C@@H]1[C@@H](OC(N)=O)[C@@H](O)[C@H](Oc2ccc3c(O)c(NC(=O)c4ccc(O)c(CC=C(C)C)c4)c(=O)oc3c2C)OC1(C)C | inactive |  |
| N[C@@H](COP(=O)(O)O)C(=O)O |  | -0.3% [at 15.8 µM] (inactive) |
| CC(=O)Nc1ccc(S(=O)(=O)Nc2ccc([N+](=O)[O-])cc2)cc1 | inactive |  |
| COc1cc(N)ccc1C | inactive |  |
| Cc1cccc2nccnc12 | inactive |  |
| COc1cc2c(cc1OC)C(=O)CC2 | inactive |  |
| COc1nccnc1NS(=O)(=O)c1ccc(N)cc1 | inactive |  |
| c1ccc2c(c1)ccc1c3ccccc3ccc21 | inactive |  |
| CC(C)CCCC(C)(C)O | inactive |  |
| NS(=O)(=O)c1cc2c(cc1Cl)CN(C1CCCCC1)C2=O | inactive |  |
| ClCCCl | inactive |  |
| Nc1ccc([N+](=O)[O-])c(N)c1 | inactive |  |
| CCc1ccc(C=O)cc1 | inactive |  |
| CCN(CC)CC(=O)Nc1c(C)cccc1C | inactive |  |
| O=C(O)c1ccc(Cl)cc1Cl | inactive |  |
| CCCC/C=C/C=C\C=O | inactive |  |
| CC(=O)c1sc(C)nc1C | inactive |  |
| CCCCC(CC)COCCO (stereo not given) | inactive |  |
| CCCOC(OCCC)OCCC | inactive |  |
| CCOC(=O)[C@H](CCc1ccccc1)N[C@@H](C)C(=O)N1C(=O)N(C)C[C@H]1C(=O)O | inactive |  |

From PubChem BioAssay (Tox21)
